Source: PubChem BioAssay (National Center for Advancing Translational Sciences (NCATS))
AmpC no deterg: qHTS Inhibitors of AmpC Beta-Lactamase (assay without detergent). AmpC nitrocefin hydrolysis, absorbance 480 nm, 0.0001% Triton. Potency, µM (series often up to 57.1 µM), without a hit: top-dose activity change, negative = inhibition, hits mostly inhibitors. 330,000 tested, 0.52% active. AID 485341, 2010;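 further: potency means the concentration at half of the fitted maximal effect; plate controls were no compound for no effect and no enzyme for full effect; nearly all actives have a fitted effect of over 20% in size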
Target sequence (P00811 whole entry, looked up): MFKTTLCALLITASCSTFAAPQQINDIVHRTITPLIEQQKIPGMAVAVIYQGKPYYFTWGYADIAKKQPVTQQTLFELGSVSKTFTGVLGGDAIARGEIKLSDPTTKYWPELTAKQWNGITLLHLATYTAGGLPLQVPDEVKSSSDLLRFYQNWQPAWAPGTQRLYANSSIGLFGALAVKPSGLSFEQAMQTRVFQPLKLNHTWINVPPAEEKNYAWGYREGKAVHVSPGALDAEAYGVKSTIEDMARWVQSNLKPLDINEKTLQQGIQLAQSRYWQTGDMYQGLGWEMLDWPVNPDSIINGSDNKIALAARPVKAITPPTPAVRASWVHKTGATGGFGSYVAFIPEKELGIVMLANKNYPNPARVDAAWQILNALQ
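AmpC (5.3 nM in the dispensed reagent) in 20 mM phosphate pH 7.0 with 0.01% (detergent screen) or 0.0001% Triton X-100 was preincubated with compounds for 15 min at room temperature. Nitrocefin was then added from an 800 uM solution, and hydrolysis was followed at 480 nm.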
AmpC inh detg: qHTS Inhibitors of AmpC Beta-Lactamase (assay with detergent); 370,000 tested, 0.041% active; Potency, µM (series often up to 114 µM), without a hit: at the highest dose activity change, negative = inhibition, usual class: inhibitors; AmpC hydrolysis of nitrocefin, absorbance 480 nm, 0.01% Triton; P00811;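 further: potency means the concentration at half of the fitted maximal effect; 0% = no-compound wells and -100% = no-enzyme wells; nearly all actives have a fitted effect of over 25% in size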
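AmpC (5.3 nM in the dispensed reagent) in 20 mM phosphate pH 7.0 with 0.01% (detergent screen) or 0.0001% Triton X-100 was preincubated with compounds for 15 min at room temperature. Nitrocefin was then added from an 800 uM solution, and hydrolysis was followed at 480 nm.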
Shiga inhibitor: A qHTS for Small Molecule Inhibitors of Shiga Toxin; Vero cells, Shiga toxin protein synthesis inhibition reporter; inhibition, % at 38.7 µM; 290,000 tested, 9.2% active; AID 2315, 2010; in the data active means inhibition mostly above about 28%, no sharp cut-off; inactive means mostly below about 43%; further: 0% is about no effect
Cycloheximide cs: Cycloheximide Counterscreen for Small Molecule Inhibitors of Shiga Toxin. cell reporter, cycloheximide protein synthesis inhibition counterscreen. max response, %. 300,000 tested, 12% active. AID 2314, 2010; in the data active means max response mostly above about 13%, no sharp cut-off; inactive means mostly below about 14%; further: read at 38.3 µM for the half of the compounds with a filed dose; 0% is about no effect
NS1 inh: qHTS Assay for Inhibitors of Influenza NS1 Protein Function; Potency, µM (series often up to 46.1 µM), inactives show top-dose activity, positive = more growth; 270,000 tested, 0.4% active; AID 2326, 2010; calls by dose curve; further: potency means the concentration at half of the fitted maximal effect; actives are rising curves; nearly all actives have a fitted effect of over 50% in size
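In this qHTS, NS1 from influenza A is expressed in budding yeast, where it slows growth. Cells are switched from glucose to 2% galactose medium (pH 6.0, -URA), treated with compound, and growth recovery is read at OD600.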
Active calls of the source: *; ? = inconclusive; · = no result given; + = active, no number; [ ] = dose if it differs, or a comment. The entries come from a sample that favours hits as a whole. Unless noted, the call rests on the fitted dose curve; in most records, active means well fitted curve in the direction sought with a large enough effect; inconclusive means small, poorly fitted or top-dose-only effect, or another doubt; inactive means no such curve, though single readings can be large; an effect the other way counts as inactive or inconclusive.

SMILES	AmpC no deterg	AmpC inh detg	Shiga inhibitor	Cycloheximide cs	NS1 inh
COc1c(C)cccc1C(=O)Nc1ccc(N2CCN(S(C)(=O)=O)CC2)cc1	5%	0%	96*	35*	-2%
Cc1nc2cc(C)c(C)cc2s1	-16%	2%	18	22*	·
Cc1ccc(C(=O)NCN2CCN(c3ccccc3)CC2)cc1	0%	1%	·	·	·
CC(C)CC(=O)NC(=S)NCCc1ccccc1	-28%	?	57*	26*	-19%
CC(=O)Nc1cccc2c1C(=O)N(c1ccc(C)cc1)C2=O	-10%	-6%	35*	15*	13%
COc1ccc2c(Cl)c(C(=O)NCC3CCCO3)sc2c1Cl (stereo unspecified)	-13%	-2%	23	20*	-11%
CCOc1ncccc1C(=O)OCC(=O)c1cc(OC)ccc1OC	46%	-4%	-21	-1	-3%
Cc1ccccc1-n1c(C)nnc1SCc1nc2ccccc2s1	-19%	?	91*	33*	-11%
CC1SCC(=NOCc2c(Cl)cccc2Cl)CS1 (stereo unspecified)	-22%	-9%	62*	12	1%
COc1cc(C)ccc1OCCOc1c(C)cc(Cl)cc1Cl	-11%	0%	-11	1	-9%
CS(=O)(=O)N(CC(=O)Nc1ccc2c(c1)OCCO2)Cc1ccccc1	-19%	2%	-6	0	-12%
COc1cc(CNc2ncn[nH]2)ccc1OCc1cccc(C)c1	0%	2%	70*	48*	2%
CCOC(=O)N1CCN(c2c(Nc3ccc4c(c3)OCCO4)c(=O)c2=O)CC1	-9%	4%	64*	53*	-1%
CCC1CCc2c(sc(NC(=O)C3c4ccccc4Oc4ccccc43)c2C#N)C1 (stereo unspecified)	·	28%	·	·	·
COc1ccccc1/C=C/CN1CCCC(CO)(Cc2cccc(Cl)c2)C1 (stereo unspecified)	51%	-5%	47*	9	-1%
COc1cc(Cl)c(C)cc1NC(=O)Cn1ncc2c([nH]c3ccccc32)c1=O	·	4%	·	·	·
CCCCN(CCCC)S(=O)(=O)c1ccc2oc(C(=O)NCc3ccccc3)c(C)c2c1	·	8%	·	·	·
COc1ccc(/C=N/N=C2/NC(=O)C(CC(=O)O)S2)cc1OS(=O)(=O)c1ccccc1 (stereo unspecified)	-53%	4%	-22	6	-3%
CC(=O)Nc1c(C(=O)Nc2ccc3c(c2)OCO3)oc2ccccc12	-18%	-9%	114*	42*	-3%
COc1ccc(S(=O)(=O)Cc2ccc(C(=O)NC(C)C)o2)cc1	-5%	?	7	-3	-6%
COc1cc(O)cc2cc3c(c(O)c12)C(=O)CC(C)(O)O3 (stereo unspecified)	-42%	6%	37*	35*	4%
Cc1occc1C(=O)NNC(=S)NCc1ccc(Cl)cc1	-29%	2%	28	28*	·
COc1ccc(S(=O)(=O)N2Cc3ccccc3CC2C(=O)Nc2nccs2)cc1 (stereo unspecified)	-43%	1%	75*	29*	2%
COc1ccc(C(=O)N/N=C/c2c(CO)cnc(C)c2O)cc1	-24%	3%	13	-2	·
O=C(O)c1cccc(N/N=C/c2ccc(F)c(F)c2)c1	-10%	-1%	+	95*	·
SMILES	AmpC no deterg	AmpC inh detg	Shiga inhibitor	Cycloheximide cs	NS1 inh
CCN(CC)CCNC(=O)c1c(C)oc2ncnc(N3CCOCC3)c12	·	-1%	·	·	·
CCOc1ccc(OCC)c(NC(=O)CCS(=O)(=O)c2ccc(Br)s2)c1	-4%	2%	33	15*	-16%
O=C(Nc1ccc2nc3n(c(=O)c2c1)CCCC3)c1ccccc1F	-15%	0%	70*	31*	-10%
CCOc1ccc(C(=O)Nc2c(C(=O)Nc3ccccc3OC)oc3ccccc23)cc1OCC	·	-12%	·	·	·
O=C(CSc1nnc(Cc2cccs2)n1-c1ccc(Cl)cc1)NCc1ccc2c(c1)OCO2	25%	?	23	8	14%
COc1ccc(NC(=O)C#Cc2ccccc2)cc1	-26%	-14%	86*	55*	-78%
CCOc1cc(CNc2ccc(O)cc2)ccc1OCc1ccc(Cl)cc1	·	-2%	·	·	·
O=C(NCC1CCN(Cc2cccc(F)c2)CC1)c1cc2ccc3cccnc3c2[nH]1	·	1%	·	·	·
Cc1ccc2c(C)c(C(=O)N3CCCC(C(N)=O)C3)oc2c1C (stereo unspecified)	44%	1%	72*	27*	3%
O=C(COC(=O)CNS(=O)(=O)c1ccc(F)c(F)c1F)NC1CC1	-10%	-5%	·	·	·
CC(NCc1ccc(F)cc1)C(=O)NC1CCCCC1 (stereo unspecified)	-2%	1%	53*	7.1*	2%
Cc1c(/C=N/Nc2nc3ccccc3[nH]2)c2ccccc2n1C	-1%	-6%	76*	24*	-2%
Cc1cc(C(=O)OCC(=O)NC2CCCCC2C)c2ccccc2n1 (stereo unspecified)	1%	·	·	·	·
O=C(c1cc2ccccc2oc1=O)N1CCN(c2ccc(N3CCOCC3)nn2)CC1	0.14µM*	?	19	-3	-5%
O=C(Cc1coc2cc3c(cc12)CCC3)NC1CCCCCCC1	-16%	-1%	2	12*	-4%
COc1cc(NC(=O)c2ccco2)ccc1NC(=O)c1ccccc1Cl	-30%	-7%	41	13*	-39%
COC(=O)c1sc(-c2ccc(C(C)(C)C)cc2)cc1NC(=O)CSCC(=O)O	146%	0%	94	15*	10%
CCc1nn(CC(=O)NCc2ccco2)c(=O)c2cc3cc(F)ccc3n12	·	9%	·	·	·
Cc1ccc(-c2nnc(-c3cccc(Br)c3)o2)cc1	-16%	-18%	42*	26*	-20%[9.22 µM]
CCn1cc(Cl)c(C(=O)Nc2c(C)nn(Cc3c(F)c(F)c(F)c(F)c3F)c2C)n1	28%	2%	6	2	12%
Cc1ccc(S(=O)(=O)c2cc3ccccc3oc2=Nc2ccc3c(c2)OCCO3)cc1	3.2µM*	-5%	-5	2	-8%
COc1ccccc1CNC(=O)C1CCC(CNS(=O)(=O)c2ccc3c(c2)CCCC(=O)N3)CC1 (stereo unspecified)	·	2%	·	·	·
O=c1[nH]c2cc(C(F)(F)F)c(N3CCOCC3)cc2n(CP(=O)(O)O)c1=O	·	·	-4	-3	·
CC(C)Oc1cccc(-c2nnc(SCC(=O)Nc3ccc4c(c3)OCCO4)n2N)c1	-4%	3%	100	34*	0%
COc1ccccc1CNC(=O)C1CCC(CNS(=O)(=O)c2ccc(C)cc2)CC1 (stereo unspecified)	0%	-5%	-13	3	-13%
CC(=O)c1nnn(-c2ccc(F)cc2F)c1C	-5%	-7%	4	-1	9%
Cc1cccn2cc(CSc3ccccc3N)nc12	-13%	?	59	31*	-3%
CCN(CC)S(=O)(=O)c1cccc(C(=O)N[C@H](C(=O)Nc2nc3ccccc3s2)C(C)C)c1	-28%	-8%	19	17*	5%
